Activity calls are given as the source filed them.

Composite z-score and z-score data for 16 compounds are collected here from PubChem BioAssay.

The nature of assay [1]: small molecules captured by biotinylated probe aFSTL3 – biochemical, small-molecule microarray, fluorescence 635/667, stem cell growth factor project, primary screen (AID 1064).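 Further: measures binding of the biotinylated anti-FSTL3 antibody to printed compounds.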 Conditions: higher = more signal.
A short description of assay [2]: binders from COS7 lysate, DM2A8 probe, primary screen, torsin A project, cell lysate, small-molecule microarray, fluorescence 635/667 (AID 1065). Conditions: higher = more signal, COS7 lysate expressing mutant human TOR1A.
Assay [3] is described as follows: small molecules captured by biotinylated probe aFGF2 – biochemical, small-molecule microarray, fluorescence 635/667, stem cell growth factor project, primary screen (AID 1067).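 Further: measures binding of biotinylated aFGF2 protein to printed compounds on slides; z-score merges feature fluorescence and signal-to-noise across triplicate slides.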 The settings on record: higher = more signal.
The nature of assay [4]: small molecules captured by biotinylated probe aFGF10 – biochemical, small-molecule microarray, fluorescence 635/667, stem cell growth factor project, primary screen (AID 1071).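 Further: score merges 667 nm spot intensity and signal to noise from triplicate slides.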 Conditions: higher = more signal.
The target in assay [5] is Neurogenic locus notch homolog protein 2 (Homo sapiens) (UniProt Q04721). Briefly: small molecules binding Notch2 protein – biochemical, small-molecule microarray, 635 nm fluorescence, stem cell growth factors, primary screen (AID 1073). The settings on record: higher = more signal.
Chain of Neurogenic locus notch homolog protein 2 (Homo sapiens) (Q04721 whole entry, looked up, canonical isoform): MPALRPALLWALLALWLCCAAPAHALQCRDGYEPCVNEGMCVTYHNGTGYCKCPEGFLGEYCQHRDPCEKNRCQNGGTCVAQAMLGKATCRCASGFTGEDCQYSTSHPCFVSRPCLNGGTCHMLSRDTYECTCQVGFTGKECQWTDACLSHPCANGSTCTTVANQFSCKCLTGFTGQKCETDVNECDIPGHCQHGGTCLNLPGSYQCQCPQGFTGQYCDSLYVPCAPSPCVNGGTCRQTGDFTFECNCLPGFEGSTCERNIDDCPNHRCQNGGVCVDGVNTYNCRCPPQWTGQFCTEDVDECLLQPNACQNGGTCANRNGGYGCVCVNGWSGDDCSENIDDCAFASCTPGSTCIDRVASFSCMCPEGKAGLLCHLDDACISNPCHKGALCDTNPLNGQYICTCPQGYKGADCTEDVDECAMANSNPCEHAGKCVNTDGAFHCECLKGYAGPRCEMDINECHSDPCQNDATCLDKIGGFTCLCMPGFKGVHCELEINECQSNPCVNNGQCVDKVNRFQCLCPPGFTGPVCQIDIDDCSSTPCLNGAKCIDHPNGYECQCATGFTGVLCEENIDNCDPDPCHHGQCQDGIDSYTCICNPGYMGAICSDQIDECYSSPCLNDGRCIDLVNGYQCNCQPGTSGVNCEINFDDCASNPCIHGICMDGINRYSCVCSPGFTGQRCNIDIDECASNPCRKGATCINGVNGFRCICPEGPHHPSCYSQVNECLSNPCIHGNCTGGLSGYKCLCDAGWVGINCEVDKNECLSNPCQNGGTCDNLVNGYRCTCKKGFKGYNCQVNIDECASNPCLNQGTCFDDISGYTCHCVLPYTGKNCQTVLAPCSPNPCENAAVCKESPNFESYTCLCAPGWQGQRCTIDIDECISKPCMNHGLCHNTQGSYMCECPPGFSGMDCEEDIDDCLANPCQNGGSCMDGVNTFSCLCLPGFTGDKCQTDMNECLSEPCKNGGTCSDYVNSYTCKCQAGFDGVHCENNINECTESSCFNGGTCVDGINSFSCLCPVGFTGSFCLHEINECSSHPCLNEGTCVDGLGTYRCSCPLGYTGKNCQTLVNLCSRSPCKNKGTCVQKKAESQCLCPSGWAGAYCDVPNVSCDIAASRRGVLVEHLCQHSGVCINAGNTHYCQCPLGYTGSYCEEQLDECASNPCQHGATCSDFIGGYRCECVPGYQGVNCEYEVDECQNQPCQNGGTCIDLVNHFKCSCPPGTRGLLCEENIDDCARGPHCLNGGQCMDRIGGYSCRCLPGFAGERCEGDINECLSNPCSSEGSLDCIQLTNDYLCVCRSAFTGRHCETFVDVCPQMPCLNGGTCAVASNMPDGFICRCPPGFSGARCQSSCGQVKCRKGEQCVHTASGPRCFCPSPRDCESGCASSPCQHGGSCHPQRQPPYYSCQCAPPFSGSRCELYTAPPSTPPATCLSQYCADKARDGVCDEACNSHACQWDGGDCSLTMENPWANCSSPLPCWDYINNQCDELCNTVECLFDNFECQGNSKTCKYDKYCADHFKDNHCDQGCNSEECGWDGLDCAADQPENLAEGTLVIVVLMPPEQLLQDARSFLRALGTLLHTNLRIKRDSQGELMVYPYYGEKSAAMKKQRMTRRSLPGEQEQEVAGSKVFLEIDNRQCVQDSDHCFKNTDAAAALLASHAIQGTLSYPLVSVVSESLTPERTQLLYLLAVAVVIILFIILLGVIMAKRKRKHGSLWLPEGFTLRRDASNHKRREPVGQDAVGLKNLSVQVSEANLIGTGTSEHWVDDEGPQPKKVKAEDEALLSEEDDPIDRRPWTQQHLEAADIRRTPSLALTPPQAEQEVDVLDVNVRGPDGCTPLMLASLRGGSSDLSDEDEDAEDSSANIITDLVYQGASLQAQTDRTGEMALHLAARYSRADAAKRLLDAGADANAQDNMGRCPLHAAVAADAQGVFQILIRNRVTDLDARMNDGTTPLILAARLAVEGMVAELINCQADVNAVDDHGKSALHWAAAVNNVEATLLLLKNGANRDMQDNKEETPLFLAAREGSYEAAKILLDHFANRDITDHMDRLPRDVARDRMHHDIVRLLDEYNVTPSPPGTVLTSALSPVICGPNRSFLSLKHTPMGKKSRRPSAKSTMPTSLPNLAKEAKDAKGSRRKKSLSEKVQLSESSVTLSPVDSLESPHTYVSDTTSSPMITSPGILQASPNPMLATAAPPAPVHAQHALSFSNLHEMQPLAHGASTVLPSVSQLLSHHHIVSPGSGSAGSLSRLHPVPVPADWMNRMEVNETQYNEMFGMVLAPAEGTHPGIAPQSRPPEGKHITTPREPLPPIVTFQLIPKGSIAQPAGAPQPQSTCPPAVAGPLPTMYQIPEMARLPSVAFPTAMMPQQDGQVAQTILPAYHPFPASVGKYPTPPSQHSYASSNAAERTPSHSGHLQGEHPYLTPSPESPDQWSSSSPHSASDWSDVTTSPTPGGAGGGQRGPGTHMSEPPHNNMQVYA
Assay [6] addresses Pro-neuregulin-1, membrane-bound isoform (Homo sapiens) (UniProt Q02297). Briefly: small molecules binding neuregulin-1 protein – biochemical, small-molecule microarray, fluorescence 635/667, psychiatric disease protein project, primary screen (AID 1075).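 Further: score combines 667 nm spot fluorescence with signal to noise.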 The settings on record: NRG1 binding, 635 nm fluorescence, higher = more signal.
The subject of assay [7] is Neuregulin-1 EGF-like domain. Briefly: small molecules binding NRG1 EGF domain – biochemical, small-molecule microarray, 635 nm fluorescence, primary screen (AID 1081).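 Further: binding of the protein to compounds printed on small-molecule microarray slides.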 Conditions: higher = more signal.
A short description of assay [8]: FRG1 expression reporter modulators in myotubes – cell-based, C2C12 myotubes, firefly/Renilla luciferase, luminescence, FRG1 inhibition for FSHD, primary screen (AID 1084). The settings on record: FRG1 promoter luciferase, higher = more signal, called active from +8 up or from −8 down.
The nature of assay [9]: small molecules captured by biotinylated probe aFST – biochemical, small-molecule microarray, fluorescence 635/667, stem cell growth factor project, primary screen (AID 1086).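 Further: score merges 667 nm fluorescence with signal-to-noise of each printed compound spot.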 The settings on record: higher = more signal.
Assay [10] is described as follows: binders of probe aHhip on microarray, primary screen, stem cell growth factor project, biochemical, small-molecule microarray, fluorescence 635/667 (AID 1087).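 Further: score merges spot fluorescence at 667nm with spot signal to noise ratio.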 Conditions: higher = more signal.

Chain of Pro-neuregulin-1, membrane-bound isoform (Homo sapiens) (Q02297 whole entry, looked up, the tested form may be a part, canonical isoform): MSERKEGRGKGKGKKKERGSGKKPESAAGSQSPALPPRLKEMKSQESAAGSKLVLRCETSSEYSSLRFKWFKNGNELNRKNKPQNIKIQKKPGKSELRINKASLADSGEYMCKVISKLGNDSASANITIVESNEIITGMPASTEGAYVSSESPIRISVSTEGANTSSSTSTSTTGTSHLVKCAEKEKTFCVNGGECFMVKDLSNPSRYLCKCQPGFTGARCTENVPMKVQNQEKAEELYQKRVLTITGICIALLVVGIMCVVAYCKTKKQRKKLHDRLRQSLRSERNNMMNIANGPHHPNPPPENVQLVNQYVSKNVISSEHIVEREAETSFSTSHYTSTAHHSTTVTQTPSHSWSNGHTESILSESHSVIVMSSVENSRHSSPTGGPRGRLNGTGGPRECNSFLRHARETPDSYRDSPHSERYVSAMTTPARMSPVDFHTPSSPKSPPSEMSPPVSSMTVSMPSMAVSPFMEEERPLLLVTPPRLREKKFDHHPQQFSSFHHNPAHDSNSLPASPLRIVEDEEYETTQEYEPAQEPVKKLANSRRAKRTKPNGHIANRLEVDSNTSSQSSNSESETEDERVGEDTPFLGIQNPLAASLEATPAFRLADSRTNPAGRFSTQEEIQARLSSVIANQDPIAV

As for `COCCCNC(=O)[C@]1(CCC(=O)OC(C)(C)C)N=C(c2ccc(OCCCO)cc2)O[C@@H]1c1ccccc1`, the composite z-score in assay [1] worked out at 1.19; in assay [2] it was 0.389; in assay [3], 0.0629; in [4], 0.578; in assay [5], 0.819; in assay [6] it was 1.96. Besides, the composite z-score in assay [7] came to 1.28; in assay [9], 0.888; in assay [10] it was 0.591. The z-score in assay [8] was 0.977 (inactive).

With `C=CCOC(=O)[C@H]1[C@@H]2C(=O)O[C@@H](c3ccccc3)[C@@H](c3ccccc3)N2[C@@H](c2ccc(OCCOC(=O)[C@H]3C[C@H]4C(=O)N[C@@H](CCCC[N+](C)(C)C)C(=O)N4[C@H]3c3cccc(OCCO)c3)cc2)[C@]12C(=O)Nc1ccc(I)cc12`, the composite z-score in [1] is -0.345; in [2] it was 0.46; in [3], -0.0937; in assay [4], 0.723; in [5], 0.312; in assay [6], 0.288. Further, the composite z-score in [7] is 0.755; in [9] it was -0.278; in assay [10] it was -0.126. The z-score in assay [8] is 0.707 (inactive).

In the case of `COc1ccc(C(O)C2C=CC3C(=O)N(Cc4ccccc4)C(=O)C3N2n2cnnc2)c2ccccc12` (stereo not given), the composite z-score was 0.487 in assay [1]; 1.07 in assay [2]; -0.0876 in assay [3]; -0.522 in assay [4]; -0.782 in assay [5]; 1.81 in assay [6]. In addition, the composite z-score in [7] is 1.32; in assay [9], 0.623; in [10], -0.162. The z-score in [8] was 0.422 (inactive).

On to `CCOC(=O)C1=CC[C@@H](c2ccc([N+](=O)[O-])cc2)N(S(=O)(=O)c2ccc(C)cc2)[C@H]1c1ccccc1`, for which the composite z-score in [1] was -0.298; in [2], 0.491; in assay [3], 0.052; in [4] it was 0.628; in [5] it was 1.55; in [6], 0.525. Further, the figures for the composite z-score in assay [7], in assay [9] and in assay [10] were 1.4, 0.858 and 0.0695, respectively. For the same compound, in [8], the z-score is -2.02 (inactive).

Regarding `COCCOC(=O)N1C(=O)[C@@]2(c3cc(C#CCNC(N)=O)ccc31)[C@H](C(=O)N1CCCCCCC1)[C@H]1C(=O)O[C@H](c3ccccc3)[C@H](c3ccccc3)N1[C@@H]2c1ccc(O)cc1`, the composite z-score is 0.333 in assay [1]; 0.189 in assay [2]; -0.0557 in assay [3]; 0.159 in assay [4]; 0.845 in assay [5]; 0.571 in assay [6]. Also, the composite z-score in assay [7] came to 0.596; in [9] it was 0.706; in [10], 0.0066. Also, in assay [8], the z-score was -0.134 (inactive).

`O=C1C[C@@](C(=O)NCC(F)(F)F)(c2ccc([N+](=O)[O-])cc2)[C@@H](c2ccc(CO)cc2)N1C1CCCCC1`: the composite z-score in [1] is 0.99; in assay [2] it was 1.2; in [3], 0.0216; in assay [4], 0.606; in [5], 0.303; in [6], 1.24. In addition, the figures for the composite z-score in assay [7], in assay [9] and in [10] were 1.37, 0.243 and 0.554, respectively. The z-score in assay [8] is 0.265 (inactive).

For the compound `C=C(C(=O)CC[C@H](OC(=O)c1cccnc1)c1cccc(OCCO)c1)C(C)C`, the composite z-score in assay [1] was 0.483; in assay [2], 0.401; in assay [3], -0.157; in assay [4], -0.195; in [5], -1.26; in [6], -0.593. In addition, the composite z-score in assay [7] is 0.484; in [9] it was -0.809; in assay [10], 0.238. Besides, the z-score in [8] was 0.243 (inactive).

Regarding `C=C(CCCC)/C(=C/C[C@@H](OC(=O)c1ccncc1)c1cccc(OCCO)c1)c1cnc2ccccc2c1`, the composite z-score in assay [1] is 0.186; in assay [2], 0.935; in assay [3], 0.049; in assay [4], 1.03; in [5], 1.3; in assay [6] it was 0.972. The composite z-score in [7] came out at 1.13; in assay [9], 0.0095; in [10] it was 0.443. In addition, in assay [8], the z-score was 2.51 (inactive).

Consider `CCOC(=O)C[C@H]1[C@H](OC(=O)c2ccc(-c3ccccc3)cc2)[C@@H](NC(=O)C2CCCCC2)c2cc(OCCCO)ccc2N1C(=O)c1ccccc1`, for which the composite z-score in assay [1] was -0.539; in assay [2], 0.338; in assay [3], -0.0344; in assay [4] it was 0.303; in assay [5] it was 0.425; in [6], 0.397. The composite z-score in [7] worked out at 0.337; in [9], 0.345; in [10] it was 0.103. For the same compound, in assay [8], the z-score was -0.298 (inactive).

Turning to `CN1C(=O)C2C=CC(C(O)c3c(F)cccc3Cl)N(Nc3ccccc3)C2C1=O` (stereo not given), the composite z-score in [1] was -0.196; in [2] it was -0.198; in [3], 0.171; in [4], 0.334; in [5] it was 1.55; in assay [6] it was 1.84. Also, the values for the composite z-score in [7], in assay [9] and in [10] were 1.1, 0.878 and -0.0346, respectively. Moreover, in [8], the z-score was 0.433 (inactive).

As to `C=CCN1Cc2ccccc2C[C@@]2(N=C(c3ccc(OCCCO)cc3)O[C@H]2c2ccccc2)C1=O`, the composite z-score is 0.633 in assay [1]; 0.604 in [2]; 0.0109 in assay [3]; -0.364 in assay [4]; 1.09 in [5]; 1.04 in assay [6]. The values for the composite z-score in [7], in [9] and in assay [10] were 1.29, 0.383 and 0.297, respectively. Moreover, in assay [8], the z-score is -1.32 (inactive).

For the compound `C=CCN1C(=O)[C@@]2(O[C@@H](CCn3cc([C@H](O)c4ccccc4)nn3)[C@H]([Si](C)(C)c3ccc(OC)cc3)[C@H]2C)c2ccccc21`, the composite z-score is -0.0119 in assay [1]; 0.395 in assay [2]; -0.036 in assay [3]; 0.386 in assay [4]; 0.501 in assay [5]; 1.31 in [6]. For the same compound, the composite z-score is 1.01 in assay [7], 0.728 in assay [9] and -0.289 in assay [10]. Further, the z-score in assay [8] is -1.45 (inactive).

On to `COc1ccc(NC(=O)O[C@H]2[C@H](OC(=O)Nc3ccc4c(c3)OCO4)[C@@H](OC(=O)Nc3ccc4c(c3)OCO4)[C@@H](OC)O[C@@H]2CO)cc1`, for which the composite z-score in assay [1] was 0.157; in assay [2] it was -0.0536; in assay [3], 0.0397; in [4], 0.639; in [5] it was 0.922; in assay [6] it was 1.57. In addition, the composite z-score in assay [7] was 1.2; in assay [9], 0.4; in assay [10], -0.0296. Also, the z-score in [8] is 6.75 (inactive).

Turning to `C=C(COC)/C(=C/C[C@@H](OC(=O)c1ccncc1)c1cccc(OCCO)c1)c1cnc2ccccc2c1`, the composite z-score in assay [1] came out at 0.234; in [2], 1.99; in assay [3], 0.0601; in assay [4] it was 1.19; in assay [5], 1.76; in [6] it was 1.14. The composite z-score was determined as 1.2 in assay [7], 1.47 in assay [9] and 0.251 in [10]. Also, the z-score in assay [8] is 0.589 (inactive).

As for `NC(=O)NCC#Cc1ccc2c(c1)[C@]1(C(=O)N2)[C@H](C(=O)O)[C@H]2C(=O)O[C@H](c3ccccc3)[C@H](c3ccccc3)N2[C@@H]1c1ccccc1OCCO`, the composite z-score is 0.991 in [1]; 0.396 in assay [2]; -0.0749 in assay [3]; 0.776 in [4]; 0.231 in assay [5]; 1.99 in assay [6]. Moreover, the composite z-score in [7] came to 1.01; in assay [9], 0.734; in assay [10], 0.291. In [8], the z-score was -0.765 (inactive).

Take `CC1CC/C=C\[C@H]2OC34C=CCN(CCN5CCOCC5)C(=O)[C@H]3N(CCO)C(=O)[C@@H]4C2C(=O)O1` (stereo not given in full): the composite z-score is 0.507 in assay [1]; -0.342 in [2]; 0.013 in [3]; -0.105 in [4]; -0.807 in assay [5]; -0.917 in assay [6]. Further, the composite z-score in assay [7] is -0.376; in [9], -0.421; in assay [10], -0.4. In addition, the z-score in assay [8] was -0.322 (inactive).
